Changes are numbered by the printed parent chain. In all, about 24,000 sequences were measured (“enrichment r”: median about 0.99, highest 2% from about 3.7 on). The sample holds the highest values, similar sequences and a random draw of the others, so the mix is not that of the screen.
T1: UNK ZnF1-3 (human, UniProt Q9C0B0 31-174)
T1 sequence: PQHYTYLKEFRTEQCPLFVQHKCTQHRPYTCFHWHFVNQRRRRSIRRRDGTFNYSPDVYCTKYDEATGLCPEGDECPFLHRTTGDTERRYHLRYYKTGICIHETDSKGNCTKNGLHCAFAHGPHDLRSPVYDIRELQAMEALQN

B1: chr6:36760027:36760028:-_ENSMUSG00000029838_ENSMUST00000101534|mus_hu|FALSE|FALSE (ssRNA)
RNA: GGGAGUUCUACAGUCCGACGAUCGUACCCGGCUCGCUGCAGCUCCUGCUUGGGCCGCUGCUGCUCUCCCCGCCUUCUGGACGGAUGACUCACUGGUCUCUUUCUUCCCCUCUCUCCACUUUGGAUUUUCCUCUGCUCUGGGGCCAACAGAGGAUUGAGCAUCA
B2: chr5:37680062:37680063:+_ENSMUSG00000029121_ENSMUST00000031004|mus_hu|mus_mus_mus_hu_False|8_38 (ssRNA)
RNA: GGGAGUUCUACAGUCCGACGAUCUUUGGGUGUAGCUGGUACCUCGUACACAGGACCGUCAUACAUGCCCCUGGAAACCCCUUGCAAUCCAAAAACCUUGCUUCUGAUUUUGACGCGCUGGUACAGGUGCUCUGGGAACGCCUUCAACAGAGGAUUGAGCAUCA
B3: chr18:54424204:54424205:+_ENSG00000091157_ENST00000357574|hu_mus|FALSE|FALSE (ssRNA)
RNA: GGGAGUUCUACAGUCCGACGAUCCCAGGCGUGGAGACAGGACAUGAAUAAUUUUGCGGUAUCCAUAGUAAGGUUGUAUUCUAGUAGGGUCAGUGGCUUGGACUUGCUGGCCCGGUACUCAGGGUCACUAUCCUCCCUGCUCUGCAACAGAGGAUUGAGCAUCA
B4: 95985174_95988629_161_5pUTR_ENSMUSG00000038486_ENSMUST00000035371|mouse|control|control (ssRNA)
RNA: GGGAGUUCUACAGUCCGACGAUCGGCUAAACUGAGGAUCCAAGAUAUUUCAGGGAGGGCUGCCUAUUUUUCUUCUGAGAGGCUCUGAAGACCUGAGCUUGGUUCCCCGGGUCAGGGAGUCCCCGGGUGAGGGAGGGGGUCCAGCAACAGAGGAUUGAGCAUCA
B5: chr8:35203877:35203878:-_ENSMUSG00000031513_ENSMUST00000033910|mus_hu|motif|central (ssRNA)
RNA: GGGAGUUCUACAGUCCGACGAUCGGAAGGGCACAUCCAAGCAUCAAAAACAUCAGUCCGAUUGCUCCUCCAAAGGACAAACGGAUCAAAGCUUUGAUGCCUGCCAUGGCGGUGACGUCGCUCCUGGCUCCACGACCCGAGGCGCAACAGAGGAUUGAGCAUCA
B6: chr7:54823571:54823572:-_ENSG00000132432_ENST00000352861|hu_mus|hu_hu_hu_mus_False|98_98 (ssRNA)
RNA: GGGAGUUCUACAGUCCGACGAUCUCCCAUGAUAGCAAAUCCUAUUGCUGUAGCCAUGGCAAUCUUCUGGAAUUCUUUUCUGUCGGGUUUGGUGCAUCUUUUAACCAGCCGAAUUGAGUCCUUUACAAACUGCCGGCUGGGCUCCAACAGAGGAUUGAGCAUCA
B7: 80410323_80421071_410_CDS_ENSMUSG00000027002_ENSMUST00000028386|mouse|control|control (ssRNA)
RNA: GGGAGUUCUACAGUCCGACGAUCCACAGCAGAUUCCAGGUUUUUGUCAAUAAGGUAGGAGGGUUUAGCCUUGGGGUCGCCACAUGCCUUCUUGAUGUUGUAGAGGCGCGUGAGCAUGCCGACGCCCCGGUCGUUGAGGAUGGUCAACAGAGGAUUGAGCAUCA
B8: chr7:75932113:75932114:+_ENSG00000106211_ENST00000248553|hu_hu|hu_hu_hu_mus_False|8_88 (ssRNA)
RNA: GGGAGUUCUACAGUCCGACGAUCCUGCGACCACUCAUCGGGCAACCGGGGCAGCCCGAAAGCUUGAUCGAAGAGGCGGCUGUGUGCAGGGUACCAGUCCCGGAAUGGUUCCCAGCUCGGGCUCCGCAGCGAGAAGGAGGGCACCAACAGAGGAUUGAGCAUCA
B9: chr3:94910677:94910678:-_ENSMUSG00000028126_ENSMUST00000107236|mus_mus|motif|central (ssRNA)
RNA: GGGAGUUCUACAGUCCGACGAUCACUUGAGCCGGGCCCCGGGAGUCCCGCGUCUCGGAUAGAACAAACCUAAAGGAAAACCGGGGCACCUGAGGUGCCCCCAAAAGCGAAUGCCCCCCCUCCCUCACCUCCCCAGCCACUGCCCAACAGAGGAUUGAGCAUCA
B10: chr2:25961539:25961540:-_ENSG00000143970_ENST00000336112|hu_mus|FALSE|FALSE (ssRNA)
RNA: GGGAGUUCUACAGUCCGACGAUCGAGUAAUGGAAAGCCUGCUCAUAACAAACCAUUUAACCCAAGAGCUCAUGAAACUUUAAGAGGAGGAAAGCAGCAUAGAGCAAUCAGAAUGGUAACUGAAGGGACCGUUCUAUGUAGGACCAACAGAGGAUUGAGCAUCA
B11: chr7:149838072:149838073:-_ENSMUSG00000048583_ENSMUST00000000033|mus_mus|FALSE|FALSE (ssRNA)
RNA: GGGAGUUCUACAGUCCGACGAUCGAUCACUGCUCCCGUUAUGUAGGGAAUGGGUACAAUUGAUUAUGAGCGCAUAAAAAGCUAAGGAGGGAUUAAAAAAAAAAGGAAAAAACCGGCCCCAGAAAUAAAAAGAGGGGAAUAGAUCAACAGAGGAUUGAGCAUCA
B12: chr7:149838072:149838073:-_ENSMUSG00000048583_ENSMUST00000000033|mus_mus|motif|central (ssRNA)
RNA: B11 RNA with U82G, A83G
B13: chr2:47388980:47388981:-_ENSG00000143933_ENST00000272298|hu_mus|hu_hu_hu_mus_True|8_68 (ssRNA)
RNA: GGGAGUUCUACAGUCCGACGAUCUUCAUCUGUUAACUUCUCGCCAAGGUUUGUCAUCACAUGGCGAAGUUCUGCAGCACUAAUAUAGCCAUUGCCAUCCUUAUCAAACACACGGAAUGCUUCUCUAAUUUCUUCUUCACUGUCCAACAGAGGAUUGAGCAUCA
B14: 160109231_160113639_413_CDS_ENSG00000112096_ENST00000546260|human|control|control (ssRNA)
RNA: GGGAGUUCUACAGUCCGACGAUCAACUUCAGUGCAGGCUGAAGAGCUAUCUGGGCUGUAACAUCUCCUGGAAAACUCGGAACCGGUACAAAUACGAAGCGAGUUCUCCUCCACGGAGAGGCCCGUCCGUAUGGGGCCUGGCUCCAACAGAGGAUUGAGCAUCA
B15: chr4:144460044:144460045:+_ENSG00000153147_ENST00000283131|hu_mus|hu_hu_hu_mus_False|28_78 (ssRNA)
RNA: GGGAGUUCUACAGUCCGACGAUCACGGUCCAUAGCCUGAAGAUCAACUUGCGGAUUCCAAUCAGAAUCAUAUAAAAUGACUACAUCAGCAGUUGCAAGAUUGAUGCCAAGACCACCAGCACGUGUGCUUAGCAUAAAUACAAACAACAGAGGAUUGAGCAUCA
B16: chr6:41756983:41756984:+_ENSG00000214736_ENST00000398881|hu_mus|FALSE|FALSE (ssRNA)
RNA: GGGAGUUCUACAGUCCGACGAUCAUCAAUGUCACUCAAGUUCCUGGCCAGCCAGACUCCCGCAGCAAAGAGUCCCAAAUUGAGGAUCAAGUUCCUCCGGAAGUCGUUUCGAUCGGUGGCGAAGCGGAAGACACCGCGGAGCCACAACAGAGGAUUGAGCAUCA
B17: 40918001_40923414_123_3pUTR_ENSMUSG00000028423_ENSMUST00000098143|mouse|control|control (ssRNA)
RNA: GGGAGUUCUACAGUCCGACGAUCAGCAGCAUCUGUAUUGAAUUUAAAAGUGCCUGAGACCGGAGGCGCCUCCGCCAUCCCGUGCCGCAGCACCUCAAGCGAGCCCCGCCACCGAGCGAAGGCUGUCACCUGGUCACGUGUCCCCAACAGAGGAUUGAGCAUCA
B18: chr7:140404665:140404666:+_ENSG00000090266_ENST00000247866|hu_hu|hu_hu_hu_mus_False|1_28 (ssRNA)
RNA: GGGAGUUCUACAGUCCGACGAUCUGCUCCUACUCGUCCAGAGAGUUUACAGUGUCAGUCCUCGUCAUCAGGAGGGAUUCCCAGUUCUUCAUCUGUCCACUGUGAAGGAUCAGGAUAUGAAAAGUGACCCAGCACAGCUUCUGACAACAGAGGAUUGAGCAUCA
B19: chr1:32384726:32384727:-_ENSG00000184007_ENST00000602725|perfect_dup|FALSE|FALSE (ssRNA)
RNA: GGGAGUUCUACAGUCCGACGAUCAGGAGGAAAUCAAUAAAUCUUGAAAUGUUCCGCAGCAGAAAACAUUAAAAAGACCACUAAAAUGCCUAUUAUUGAUCACUAUUUUCUCUAUUCAACUUGCUUGUUCCUUAGGAAGCUUCUCAACAGAGGAUUGAGCAUCA
B20: 30503004_30509812_319_CDS_ENSG00000126858_ENST00000394692|human|control|control (ssRNA)
RNA: GGGAGUUCUACAGUCCGACGAUCCAGAUCAGAUUUGUUCCCAACCAAUAUUAAAGGCAGCCUGCUGUCUUUGUCUGUUCUUUCAUUUAUGAGAGGAAUCCAUCGACUUGUUACCUUAUCAAUAGAAUGCUUGUUGUUAACGGCCAACAGAGGAUUGAGCAUCA
B21: chr13:9170561:9170562:+_ENSMUSG00000033499_ENSMUST00000091829|mus_mus|FALSE|FALSE (ssRNA)
RNA: GGGAGUUCUACAGUCCGACGAUCCCAUCAGCCCCCAUCCAUCUGCUGGACACCCUACCAAUGCGCACUUGUAGACCAACUAUUAAAAAAAAAAAAAAAGGAAGUAGCAGAGUUCCCUUAAUUUAGAAAAACUCAUUAUAGCUUCAACAGAGGAUUGAGCAUCA
B22: chr7:108137184:108137185:-_ENSG00000135241_ENST00000257694|hu_mus|motif|central (ssRNA)
RNA: GGGAGUUCUACAGUCCGACGAUCUCGAUAGAGUUCCUCACAUUCAUCCAGCGGCAUGUGAAACAAUCCCAGCAUAAAUGCGGAUAUGGCCCCUGUGCUUACUCCACAGAUGUAAUCAAAAAGCUGAUGAAUCGGCUUCUGAGUCAACAGAGGAUUGAGCAUCA
B23: chr18:67805652:67805653:+_ENSMUSG00000024537_ENSMUST00000025418|mus_hu|FALSE|FALSE (ssRNA)
RNA: GGGAGUUCUACAGUCCGACGAUCAUACUUAAUAAAAAUGGAUCUUAACUGUAGAGCCACCAGCUUUCUUGAAGGCAAUGAAUACACUUCAGCAUUUAUGCUAAGUUCUGUUGAAUUUCCUUCUGUGGUCGCAUAUGGAUUGUUCAACAGAGGAUUGAGCAUCA
B24: 48821072_48822033_622_CDS_ENSG00000108848_ENST00000240304|human|control|control (ssRNA)
RNA: GGGAGUUCUACAGUCCGACGAUCUGCAGCAAAGCUUUCAAUUGUCGACGUUGUGGACCUUAGCAGUUCUCUCUCUUCUUUUAAUUGCUCAACUAAUUUCAUCAUCCCCUGGGCUUCUUCUACUUUUCCUUCAGACCCUAAUUCCAACAGAGGAUUGAGCAUCA
B25: chr13:9170561:9170562:+_ENSMUSG00000033499_ENSMUST00000091829|mus_hu|FALSE|FALSE (ssRNA)
RNA: GGGAGUUCUACAGUCCGACGAUCCACUGGCCCUCAUUCAUCUGCGGGGACGUUCUAGAGAUAUGCACUUACAGACCAGUUACUUAAAAAAAAAAAAAAAAAGCAGAGUUCCCUUAAUUUAGAAAAACUCACUAUAUAUAGCUUCAACAGAGGAUUGAGCAUCA
B26: chr2:43450610:43450611:-_ENSG00000152518_ENST00000282388|hu_mus|FALSE|FALSE (ssRNA)
RNA: GGGAGUUCUACAGUCCGACGAUCGUUAAAUAGUUUUUCAUAUUGAGUUGUGGUGCAGUGGUGCGGAUCAACUCAGAACAACUAAAAAUGAAGCACUUAUUUCCCAACAACUAUGAACUGAGCUCUGCCCAUAGCUUCCAGAGACAACAGAGGAUUGAGCAUCA
B27: chr13:9170561:9170562:+_ENSMUSG00000033499_ENSMUST00000091829|mus_mus|motif|central (ssRNA)
RNA: B21 RNA with U80G, A81G

Target: T1, UNK ZnF1-3
Assay: nsRBNS (natural sequence RNA bind-n-seq); RBNS binding buffer (assumed for nsRBNS): 25 mM Tris pH 7.5, 150 mM KCl, 3 mM MgCl2, 0.01% Triton X-100, 500 ug/ml BSA, 20 U/ml SUPERase-In, 4 C; UNK is unkempt and MSI1 is Musashi-1; names of the RNAs are library labels; protein concentration not given here; high values mean tight binding

Binder	binding signal [enrichment R]
B1	0.683
B2	0.747
B3	0.993
B4	1.92
B5	0.394
B6	0.647
B7	0.855
B8	1.63
B9	2
B10	3.45
B11	11
B12	9.4
B13	0.795
B14	0.808
B15	1.2
B16	1.55
B17	1.06
B18	1.15
B19	0.842
B20	0.92
B21	5.05
B22	1.13
B23	1.04
B24	0.686
B25	6.5
B26	1.32
B27	4.58

Reference: PMC12136788
